Test results: PubChem BioAssay (Tox21)
Values joined by “and” are separate entries in the source; they are usually repeats but may differ in a detail not shown here. Equal entries are not always repeated. Records with an inconclusive call do not appear. Some structures have more than one record in an assay (separate samples or runs), and their calls can disagree. Active and inactive are the calls of the source. Unless noted, the call rests on the fitted dose curve; in most records, active means well fitted curve in the direction sought with a large enough effect in the repeat runs; inconclusive means weak or mixed curves; inactive means no such curve, though single readings can be large; an effect the other way counts as inactive or inconclusive.

Columns and labels:
[1] = molecular target: Estrogen receptor beta (Homo sapiens) (UniProt Q92731); test: qHTS assay to identify small molecule agonists of the estrogen receptor beta (ER-beta) signaling pathway (AID 1259377; active means well fitted activation curve with a large enough effect in the signal ratio in the repeat runs, not every such curve was filed as active; the % refers to the signal ratio)
Method in brief: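 Reporter cells (HEK293T, ER-beta-UAS-bla) receive compounds or DMSO after a 6 hr pre-incubation. They then incubate 16 hr at 37C/5% CO2, and fluorescence from LiveBLAzer B/G substrate is measured after 2 hours at room temperature.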

[2] = molecular target: Estrogen receptor beta (Homo sapiens) (UniProt Q92731); test: qHTS assay to identify small molecule antagonists of the estrogen receptor beta (ER-beta) signaling pathway (AID 1259378; active means well fitted inhibition curve with a large enough effect in the signal ratio in the repeat runs, not every such curve was filed as active; the % refers to the signal ratio; further: potency means the concentration at half of the fitted maximal effect)
Method in brief: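 ER-beta-UAS-bla HEK293T cells in 2% charcoal-stripped FBS medium treated with compound plus 1nM final 17-beta-estradiol for 16 hr at 37C. Beta-lactamase reporter read by FRET substrate fluorescence after 2 hours at room temperature.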

[3] = qHTS assay to identify small molecule agonists of the androgen receptor (AR) signaling pathway in the presence of an antagonist - cell viability counter screen (AID 1259379);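 further: MDA-kb2 human breast cancer cells carrying an MMTV luciferase reporter; series mostly up to about 92 µM; nearly all actives have a fitted effect of over 25% in size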
Method in brief: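 Cells: MDA-kb2 (MMTV-luc, AR and GR elements), 3,000/well, 5 hr settle. Added: nilutamide 3.0uM final, then compounds (15 conc.). Incubation: 16 hr, 37C, no CO2. Read-out: CellTiter-Fluor, 1 hr, fluorescence.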

[4] = qHTS assay to identify small molecule agonists of the estrogen receptor beta (ER-beta) signaling pathway - cell viability counter screen (AID 1259380); further: nearly all actives have a fitted effect of over 30% in size; further: potency means the concentration at half of the fitted maximal effect
Method in brief: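 HEK293T ER-beta-UAS-bla; 2% CS-FBS; 6 hr pre-plate, 16 hr cpd at 37C/5% CO2; LiveBLAzer read first, then CellTiter-Glo 30 min RT, luminescence.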

[5] = molecular target: Androgen receptor (Homo sapiens) (UniProt P10275); test: qHTS assay to identify small molecule agonists of the androgen receptor (AR) signaling pathway in the presence of an antagonist (AID 1259381; calls by dose curve; further: nearly all actives have a fitted effect of over 15% in size)
Method in brief: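 MDA-kb2 cells, 3,000/well, rested 5hr at 37C/0% CO2 → nilutamide 3.0uM final or buffer → compounds, 15 conc. → 16hr at 37C → ONE-Glo, 30min RT → luminescence.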

[6] = molecular target: Estrogen receptor (Homo sapiens) (UniProt P03372); test: qHTS assay to identify small molecule agonists of the estrogen receptor alpha (ER-alpha) signaling pathway in the presence of an antagonist (AID 1259383; calls by dose curve; further: nearly all actives have a fitted effect of over 15% in size; further: potency means the concentration at half of the fitted maximal effect; on activation: top concentration of the series differs between compounds)
Method in brief: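 VM7Luc4E2, endog. ER-alpha + 4×ERE-luc; charcoal-stripped FBS, phenol red-free, 5 d; 24hr plating; +10.0nM ICI-182,780 (final); cpds 15 conc, 22hr, 37C/5% CO2; ONE-Glo luminescence.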

[7] = qHTS assay to identify small molecule agonists or antagonists of the thyroid stimulating hormone receptor (TSHR) signaling pathway - wild type cell line counter screen (AID 1259384; calls by dose curve)
Method in brief: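 Wild-type Hek293 cells, 800/well, 18 h at 37C, then compound with Ro20-1724 for 30 min RT. cAMP by HTRF (cAMP-d2/anti-cAMP cryptate), 1 h RT, fluorescence read. 15 concentrations, triplicates.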

[8] = molecular target: Thyrotropin receptor (Homo sapiens) (UniProt P16473); test: qHTS assay to identify small molecule antagonists of the thyroid stimulating hormone receptor (TSHR) signaling pathway (AID 1259385; calls by dose curve; further: nearly all actives have a fitted effect of over 20% in size)
Method in brief: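 TSHR-HEK293 cells (800/well) plated 18 h, then compounds with Ro20-1724 and TSH at 1.5 ng/mL final, 30 min at room temperature. cAMP quantified by HTRF (cAMP-d2/anti-cAMP-cryptate, 1 h); 15 concentrations in triplicate.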

[9] = qHTS assay to identify small molecule agonists of the estrogen receptor alpha (ER-alpha) signaling pathway in the presence of an antagonist - cell viability counter screen (AID 1259386);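 further: series mostly up to about 92 µM; cells exposed to compounds for 22 h at 37 °C before the viability read; nearly all actives have a fitted effect of over 30% in size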
Method in brief: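 VM7Luc4E2, stripped-serum pre-culture 5 d; 24hr plating; +ICI-182,780 10.0nM final; cpds 15 conc, 22hr, 37C/5% CO2; CellTiter-Fluor added at 21hr, fluorescence 1hr later.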

[10] = molecular target: Progesterone receptor (Homo sapiens) (UniProt P06401); test: qHTS assay to identify small molecule agonists of the progesterone receptor (PR) signaling pathway (AID 1346784; calls by dose curve; further: nearly all actives have a fitted effect of over 30% in size; further: potency means the concentration at half of the fitted maximal effect)
Method in brief: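 Reporter assay, GripTite PR-UAS-bla HEK 293T cells: 16 hr exposure to DMSO-dissolved compounds at 37C, 5% CO2, in steroid-depleted (2% charcoal-stripped FBS) medium; beta-lactamase measured by FRET fluorescence.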

[11] = molecular target: Progesterone receptor (Homo sapiens) (UniProt P06401); test: qHTS assay to identify small molecule antagonists of the progesterone receptor (PR) signaling pathway (AID 1346795; active means well fitted inhibition curve with a large enough effect in the signal ratio in the repeat runs, not every such curve was filed as active; the % refers to the signal ratio; further: potency means the concentration at half of the fitted maximal effect)
Method in brief: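 Stimulus R5020 at 1 nM final; cells HEK293T PR-UAS-bla; medium with 2% charcoal-stripped FBS; compound exposure 16 hr at 37C, 5% CO2; detection by FRET beta-lactamase substrate, 2 hr, room temperature.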

[12] = qHTS assay to identify small molecule antagonists of the progesterone receptor (PR) signaling pathway - cell viability counter screen (AID 1346798); further: nearly all actives have a fitted effect of over 50% in size; further: potency means the concentration at half of the fitted maximal effect
Method in brief: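 In the same plates used for the beta-lactamase readout, cell viability of compound- and R5020-treated PR-UAS-bla HEK293T cells (16 hr, 37C) was assessed by CellTiter-Glo luminescence.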

[13] = qHTS assay to identify small molecule agonists of the progesterone receptor (PR) signaling pathway - cell viability counter screen (AID 1346799; calls by dose curve; further: nearly all actives have a fitted effect of over 45% in size)
Method in brief: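 Multiplexed viability read: CellTiter-Glo luminescence, 30 min RT, following LiveBLAzer FRET measurement on PR-UAS-bla HEK293T cells exposed to compounds 16 hr.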

[14] = qHTS assay to identify small molecule antagonists of the TGF-beta/Smad signaling pathway - cell viability counter screen (AID 1346824); further: nearly all actives have a fitted effect of over 50% in size
Method in brief: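 SBE-bla HEK 293T cells, incubated overnight, then compound plus 0.25 ng/mL TGF-beta1 (stock added) for 5 hr at 37 C. Viability was read in the same wells by CellTiter-Glo luminescence after 30 min at room temperature.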

[15] = qHTS assay to identify small molecule agonists of the TGF-beta/Smad signaling pathway (AID 1346859; active means well fitted activation curve with a large enough effect in the signal ratio in the repeat runs, not every such curve was filed as active; the % refers to the signal ratio; further: series mostly up to about 77 µM)
Method in brief: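 Screening used HEK 293T SBE-bla cells at 4,000/well. Test agents: 5 hr, 37 C. Detection: FRET substrate, 2 hr RT, then excitation 405 nm with emissions at 460 and 530 nm.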

[16] = molecular target: Thyrotropin-releasing hormone receptor (Homo sapiens) (UniProt P34981); test: qHTS assay to identify small molecule antagonists of the thyrotropin-releasing hormone receptor (TRHR) signaling pathway (AID 1346877; active means well fitted inhibition curve with a large enough effect in the repeat runs, not every such curve was filed as active; further: series mostly up to about 51 µM)
Method in brief: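 Intracellular calcium fluorescence, read kinetically every second over 3 min, reports TRH-evoked signalling in HEK293 cells carrying TRHR. Test compounds were added 5 min ahead of a 1 nM TRH challenge.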

[17] = Human pregnane X receptor (PXR) small molecule agonists, qHTS cell viability counter screen (AID 1346977); further: nearly all actives have a fitted effect of over 50% in size; further: potency means the concentration at half of the fitted maximal effect
Method in brief: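 In each well, the PXR reporter HepG2 line was checked for viability: CellTiter-Fluor reagent added 23hr post-dosing, fluorescence read after 1hr incubation at 37C.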

[18] = qHTS assay to identify small molecule antagonists of the estrogen receptor beta (ER-beta) signaling pathway - cell viability counter screen (AID 1259382); further: series mostly up to about 92 µM; nearly all actives have a fitted effect of over 55% in size
Method in brief: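 Cells: ER-beta-UAS-bla HEK293T, 2,000/well, 2% CS-FBS, 6 hr settle. Cpd + E2 (1nM final), 16 hr, 37C/5% CO2. Bla FRET substrate 2 hr RT, then CellTiter-Glo 30 min RT, luminescence.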

[19] = qHTS assay to identify small molecule agonists of the TGF-beta/Smad signaling pathway - cell viability counter screen (AID 1346829); further: top concentration of the series differs between compounds; nearly all actives have a fitted effect of over 45% in size
Method in brief: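 Same-well cytotoxicity: CellTiter-Glo added after the 2 hr room-temperature beta-lactamase substrate step, luminescence measured 30 min later; cells had 5 hr of compound at 37 C.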

[20] = molecular target: Thyrotropin-releasing hormone receptor (Homo sapiens) (UniProt P34981); test: qHTS assay to identify small molecule agonists of the thyrotropin-releasing hormone receptor (TRHR) signaling pathway (AID 1346891; calls by dose curve; further: series mostly up to about 58 µM)
Method in brief: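 Readout was intracellular calcium fluorescence in TRHR-Hek293 cells. Cells were incubated 18 h, dye-loaded 2 h at 37 °C, and treated with compound in agonist mode.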

Measured: Potency

Estrogen receptor (Homo sapiens), sequence (P03372 whole entry, looked up): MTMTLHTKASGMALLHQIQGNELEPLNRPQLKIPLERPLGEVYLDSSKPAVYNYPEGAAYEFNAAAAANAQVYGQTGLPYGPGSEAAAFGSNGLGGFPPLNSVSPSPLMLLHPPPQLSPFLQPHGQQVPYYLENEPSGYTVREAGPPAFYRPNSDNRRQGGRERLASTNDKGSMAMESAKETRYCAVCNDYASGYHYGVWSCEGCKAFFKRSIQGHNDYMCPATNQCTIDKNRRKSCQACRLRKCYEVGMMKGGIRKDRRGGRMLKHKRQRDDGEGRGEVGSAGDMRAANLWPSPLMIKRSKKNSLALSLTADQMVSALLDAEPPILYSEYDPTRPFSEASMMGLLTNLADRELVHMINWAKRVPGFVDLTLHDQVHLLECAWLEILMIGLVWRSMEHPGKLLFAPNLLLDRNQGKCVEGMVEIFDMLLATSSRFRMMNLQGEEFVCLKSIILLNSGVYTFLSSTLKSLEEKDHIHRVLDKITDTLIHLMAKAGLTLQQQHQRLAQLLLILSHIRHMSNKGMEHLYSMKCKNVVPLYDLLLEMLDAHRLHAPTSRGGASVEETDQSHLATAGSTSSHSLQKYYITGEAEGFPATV
Progesterone receptor (Homo sapiens), sequence (P06401 whole entry, looked up): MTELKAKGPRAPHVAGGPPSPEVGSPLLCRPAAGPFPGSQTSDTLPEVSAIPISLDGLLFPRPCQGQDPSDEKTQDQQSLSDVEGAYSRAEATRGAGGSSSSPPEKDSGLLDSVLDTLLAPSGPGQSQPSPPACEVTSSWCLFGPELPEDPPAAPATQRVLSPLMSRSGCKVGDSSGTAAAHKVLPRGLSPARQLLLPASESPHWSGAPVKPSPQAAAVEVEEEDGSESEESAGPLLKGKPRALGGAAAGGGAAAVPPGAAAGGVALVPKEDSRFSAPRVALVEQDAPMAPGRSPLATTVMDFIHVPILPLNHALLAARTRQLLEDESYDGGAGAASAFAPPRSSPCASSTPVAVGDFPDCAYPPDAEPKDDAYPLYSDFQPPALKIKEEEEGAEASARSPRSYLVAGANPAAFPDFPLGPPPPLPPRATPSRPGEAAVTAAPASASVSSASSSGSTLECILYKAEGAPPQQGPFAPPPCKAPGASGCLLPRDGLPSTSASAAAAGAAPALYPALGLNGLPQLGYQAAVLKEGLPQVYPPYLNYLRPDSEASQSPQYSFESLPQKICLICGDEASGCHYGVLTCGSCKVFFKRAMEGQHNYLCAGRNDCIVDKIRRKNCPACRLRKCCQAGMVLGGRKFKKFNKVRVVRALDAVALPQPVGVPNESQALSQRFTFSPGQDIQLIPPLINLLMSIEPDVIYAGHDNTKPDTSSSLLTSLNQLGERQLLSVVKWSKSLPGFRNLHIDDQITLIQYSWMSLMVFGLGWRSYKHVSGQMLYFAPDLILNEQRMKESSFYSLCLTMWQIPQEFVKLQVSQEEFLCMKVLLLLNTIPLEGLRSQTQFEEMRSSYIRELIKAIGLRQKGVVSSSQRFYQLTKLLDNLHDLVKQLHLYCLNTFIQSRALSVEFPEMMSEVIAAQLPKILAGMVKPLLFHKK
Estrogen receptor beta (Homo sapiens), sequence (Q92731 whole entry, looked up): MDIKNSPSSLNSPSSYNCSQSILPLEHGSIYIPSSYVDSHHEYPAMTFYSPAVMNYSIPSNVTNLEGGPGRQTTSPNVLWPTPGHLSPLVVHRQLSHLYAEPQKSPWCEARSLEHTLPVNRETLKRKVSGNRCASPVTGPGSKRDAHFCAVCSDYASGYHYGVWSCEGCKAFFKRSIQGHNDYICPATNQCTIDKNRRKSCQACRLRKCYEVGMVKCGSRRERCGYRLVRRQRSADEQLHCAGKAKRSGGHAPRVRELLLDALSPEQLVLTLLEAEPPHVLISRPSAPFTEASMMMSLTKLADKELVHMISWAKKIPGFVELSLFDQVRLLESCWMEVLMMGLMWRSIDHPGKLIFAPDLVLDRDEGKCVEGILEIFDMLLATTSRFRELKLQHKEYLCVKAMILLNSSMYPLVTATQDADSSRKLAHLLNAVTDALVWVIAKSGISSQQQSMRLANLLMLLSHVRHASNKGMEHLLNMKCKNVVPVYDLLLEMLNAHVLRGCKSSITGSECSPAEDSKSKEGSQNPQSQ
Androgen receptor (Homo sapiens), sequence (P10275 whole entry, looked up): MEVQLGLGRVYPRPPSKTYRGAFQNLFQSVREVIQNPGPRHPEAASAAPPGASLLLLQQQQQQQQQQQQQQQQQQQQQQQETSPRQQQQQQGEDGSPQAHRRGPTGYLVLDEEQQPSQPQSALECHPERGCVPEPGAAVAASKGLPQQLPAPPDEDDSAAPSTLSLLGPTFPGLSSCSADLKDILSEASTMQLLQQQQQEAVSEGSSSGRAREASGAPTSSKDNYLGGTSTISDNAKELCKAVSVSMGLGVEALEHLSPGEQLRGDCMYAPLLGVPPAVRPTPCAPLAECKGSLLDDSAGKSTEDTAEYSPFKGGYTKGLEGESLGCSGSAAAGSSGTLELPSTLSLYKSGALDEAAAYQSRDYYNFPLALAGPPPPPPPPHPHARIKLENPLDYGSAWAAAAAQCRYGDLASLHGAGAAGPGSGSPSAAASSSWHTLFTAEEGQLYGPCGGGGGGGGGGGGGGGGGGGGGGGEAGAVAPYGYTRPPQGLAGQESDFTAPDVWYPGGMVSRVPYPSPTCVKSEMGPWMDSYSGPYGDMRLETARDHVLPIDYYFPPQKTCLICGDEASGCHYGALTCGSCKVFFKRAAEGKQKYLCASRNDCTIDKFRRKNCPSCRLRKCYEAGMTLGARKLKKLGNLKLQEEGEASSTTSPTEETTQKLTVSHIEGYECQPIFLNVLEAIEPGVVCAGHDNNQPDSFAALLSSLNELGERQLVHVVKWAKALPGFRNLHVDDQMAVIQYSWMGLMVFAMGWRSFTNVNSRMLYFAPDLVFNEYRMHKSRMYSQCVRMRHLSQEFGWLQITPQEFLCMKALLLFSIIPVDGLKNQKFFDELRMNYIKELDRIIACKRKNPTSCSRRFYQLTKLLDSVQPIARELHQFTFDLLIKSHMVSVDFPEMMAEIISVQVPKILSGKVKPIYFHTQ
Thyrotropin receptor (Homo sapiens), sequence (P16473 whole entry, looked up): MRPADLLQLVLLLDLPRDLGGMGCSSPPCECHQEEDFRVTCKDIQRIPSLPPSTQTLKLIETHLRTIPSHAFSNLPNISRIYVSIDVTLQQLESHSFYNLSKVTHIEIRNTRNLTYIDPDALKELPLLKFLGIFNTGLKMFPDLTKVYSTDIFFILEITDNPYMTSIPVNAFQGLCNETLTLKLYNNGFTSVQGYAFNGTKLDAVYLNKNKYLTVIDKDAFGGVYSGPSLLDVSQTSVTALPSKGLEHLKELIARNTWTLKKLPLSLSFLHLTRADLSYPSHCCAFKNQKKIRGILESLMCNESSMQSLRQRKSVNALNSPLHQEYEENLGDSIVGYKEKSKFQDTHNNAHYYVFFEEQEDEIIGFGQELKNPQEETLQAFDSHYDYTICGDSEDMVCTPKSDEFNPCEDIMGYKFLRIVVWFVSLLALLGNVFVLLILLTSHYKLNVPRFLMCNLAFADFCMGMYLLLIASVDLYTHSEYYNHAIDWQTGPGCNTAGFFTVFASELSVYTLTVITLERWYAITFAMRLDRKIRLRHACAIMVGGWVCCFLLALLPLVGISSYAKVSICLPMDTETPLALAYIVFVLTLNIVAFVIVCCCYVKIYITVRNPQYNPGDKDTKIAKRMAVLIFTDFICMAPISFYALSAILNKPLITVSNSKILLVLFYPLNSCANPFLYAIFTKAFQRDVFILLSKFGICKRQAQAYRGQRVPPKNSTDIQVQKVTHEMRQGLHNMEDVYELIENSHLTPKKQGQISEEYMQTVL
Thyrotropin-releasing hormone receptor (Homo sapiens), sequence (P34981 whole entry, looked up): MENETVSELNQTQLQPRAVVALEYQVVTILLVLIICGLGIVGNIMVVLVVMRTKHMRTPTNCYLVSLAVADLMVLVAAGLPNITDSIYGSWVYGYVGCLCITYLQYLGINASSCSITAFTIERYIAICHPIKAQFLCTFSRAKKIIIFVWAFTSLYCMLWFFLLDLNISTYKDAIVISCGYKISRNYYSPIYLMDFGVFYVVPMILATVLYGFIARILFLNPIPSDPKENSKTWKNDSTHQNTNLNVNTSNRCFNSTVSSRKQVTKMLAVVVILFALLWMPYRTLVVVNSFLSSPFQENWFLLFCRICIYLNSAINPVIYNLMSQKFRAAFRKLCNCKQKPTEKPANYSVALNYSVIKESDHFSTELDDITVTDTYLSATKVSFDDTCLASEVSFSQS

COc1cc(C=O)ccc1O
not listed: [18] | [19] | [20]
inactive: all other assays above

CCCCC/C(C=O)=C\c1ccccc1
not listed: [5] | [6] | [13] | [16] | [20]
inactive: all other assays above

Cc1ccc(O)c(-n2nc3ccccc3n2)c1
active: [11] 48.6 µM
inactive and 1.54 µM (active): [6]
not listed: [5] | [16] | [18] | [20]
inactive: all other assays above

CCOCCO
not listed: [5] | [6] | [18]
inactive: all other assays above

CC1(C)O[C@@H]2[C@@H](CO[C@@]3(COS(N)(=O)=O)OC(C)(C)O[C@@H]23)O1
not listed: [5]
inactive: all other assays above

C=C(C)OC(C)=O
not listed: [5] | [13] | [20]
inactive: all other assays above

C=CCOC(=O)CC(C)C
not listed: [5] | [20]
inactive: all other assays above

CC(=O)Oc1ccccc1C(=O)O
not listed: [16] | [20]
inactive: all other assays above

C[C@]12C[C@H](O)[C@H]3[C@@H](CCC4=CC(=O)CC[C@@]43C)[C@@H]1CC[C@@H]2C(=O)CO
active: [10] 0.971 µM
not listed: [5] | [13] | [16] | [18] | [20]
inactive: all other assays above

CCn1cc(C(=O)O)c(=O)c2ccc(C)nc21
not listed: [5] | [13] | [19] | [20]
inactive: all other assays above

CC(O)COc1ccccc1 (stereo unspecified)
not listed: [6] | [16] | [18] | [19] | [20]
inactive: all other assays above

CC(C)(C)CC(C)(C)c1ccc(O)c(-n2nc3ccccc3n2)c1
active: [4] 27.7 µM | [12] 49.2 µM
not listed: [5] | [13] | [14] | [18] | [19]
inactive: all other assays above

CC(=O)c1ccc(S(=O)(=O)NC(=O)NC2CCCCC2)cc1
not listed: [13] | [18] | [20]
inactive: all other assays above

CC(=O)OC/C=C(C)/C=C/C=C(C)/C=C/C1=C(C)CCCC1(C)C
active: [2] 54.5 µM
not listed: [5] | [13] | [18] | [19]
inactive: all other assays above

O=C1CCCCCN1
7.08 µM (active) and inactive: [17]
not listed: [5] | [6] | [13] | [16] | [20]
inactive: all other assays above
